What all share (assay): NCI-60 one-dose screen, 48 h (100 = growth as untreated, 0 = no growth, -100 = all killed)
Common to all, as to conditions: 10 µM unless noted

Assay [1] has as its system NCI-H23 lung.
The test system of assay [2] is NCI-H226 lung.
Assay [3] deals with NCI-H322M lung.
In assay [4] the test system is HOP-62 NSCLC.
The subject of assay [5] is NCI-H460 lung.
For assay [6], the system named is HOP-92 NSCLC.
Assay [7] has as its system NCI-H522 lung.
The subject of assay [8] is A549/ATCC NSCLC.
Assay [9] concerns 786-0 renal.
For assay [10], the system named is COLO 205 colon.
The subject of assay [11] is DU-145 prostate.
Assay [12] relates to K-562 leukemia.
Assay [13] relates to MALME-3M melanoma.
Assay [14] deals with MDA-MB-231 breast.
Assay [15] deals with RXF 393 renal.
Assay [16] relates to SF-268 CNS.
For assay [17], the system named is SF-295 CNS.
The subject of assay [18] is SF-539 CNS.
In assay [19] the test system is UACC-257 melanoma.
Assay [20] deals with M14 melanoma.

Among the data in PubChem BioAssay (NCI) are growth values, retold here.

The structures appear in SMILES notation. About 83,000 compounds went through this panel and 20% of them were active in at least one assay; those are over-represented in the sample as a whole.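 Single-dose data. Exposure time 48 hours. Values below 10 considered active.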 Unmarked numbers belong to inactive results. Activity calls are given as the source filed them.

In the case of `N#C/C(=C\c1ccc(-c2ccc(Br)cc2)o1)c1nc(-c2ccco2)cs1`, the growth in assay [1] was 89.4%; in assay [2], 88.2%; in [3], 85%; in assay [4], 95.7%; in assay [5], 91.4%; in assay [6] it was 86.3%. In addition, the growth was 93.2% in assay [7]; 98.3% in assay [8]; 98.8% in [9]; 102% in assay [10]; 101% in assay [11]; 97.9% in [12]. Also, the growth in assay [13] is 97.7%; in assay [14] it was 76%; in [15] it was 101%; in assay [16] it was 101%; in assay [17], 91.2%; in assay [18] it was 90.8%. For the same molecule, the growth is 102% in assay [19] and 89.2% in assay [20].
Take `Cc1cc(Cl)nc(N(CCNc2ccnc3cc(Cl)ccc23)Cc2ccco2)n1`: the growth in assay [1] is 45.6%; in assay [2], 70.3%; in assay [3], 70.6%; in assay [4], 25.6%; in [5] it was 31.7%; in [6], 57%. In addition, the growth in [7] was 53.2%; in [8], 60.6%; in assay [9], -9.46% (active); in [10], 50.9%; in assay [11] it was 52.2%; in [12], 16.2%. Also, the growth was 81.3% in assay [13]; 19.3% in assay [14]; -15.7% (active) in [15]; 66.7% in [16]; 59.4% in assay [17]; -41.6% (active) in [18]. Further, the growth was 115% in [19] and 55.3% in [20].
Turning to `N#CC1=C(N)Oc2c(c(N)nn2-c2ccccc2)C1c1ccc(Cl)cc1Cl` (stereo not given), the growth in [1] was 103%; in assay [2], 102%; in assay [3] it was 104%; in assay [4] it was 92.8%; in [5] it was 106%; in [6], 86.9%. The growth in [7] is 90.5%; in [8], 108%; in assay [9], 102%; in assay [10], 120%; in assay [11], 105%; in assay [12], 89.6%. Moreover, the growth in assay [13] is 104%; in [14] it was 97.4%; in assay [15] it was 109%; in assay [16], 92%; in assay [17], 106%; in assay [18], 94.3%. The values for the growth in assay [19] and in assay [20] were 104% and 96.7%, respectively.
As to `CC(=O)c1c(C)[nH]c(-c2nc3ccc(N4CCN(C)CC4)cc3[nH]2)c1-c1ccc(OCC2CCOCC2)cc1`, the growth in [1] is 36.6%; in [2], 44.4%; in assay [3], 41.1%; in assay [4], 24.7%; in [5] it was 49.6%; in assay [6], 37%. Besides, the growth is 37.6% in [7]; 33.2% in assay [8]; 35.6% in assay [9]; 3.57% (active) in assay [10]; 63.4% in assay [11]; 22.4% in assay [12]. Also, the growth is 20.7% in [13]; 37.4% in assay [14]; 31.1% in [15]; 54.3% in [16]; 43.3% in assay [17]; 40.2% in assay [18]. Also, the growth in [19] is 30.8%; in assay [20], 34.5%.
Regarding `Nc1nc2c(c(=O)[nH]1)C(c1ccc3c(c1)OCO3)C=C(C(=O)O)N2` (stereo not given), the growth is 109% in assay [1]; 115% in assay [2]; 114% in assay [3]; 115% in [4]; 110% in assay [5]; 117% in assay [6]. The growth is 106% in assay [7]; 99.2% in assay [8]; 98.3% in assay [9]; 119% in [10]; 112% in [11]; 99.7% in assay [12]. Moreover, the growth in assay [13] was 101%; in assay [14], 121%; in assay [15], 120%; in assay [16] it was 112%; in assay [17] it was 94.2%; in assay [18], 101%. In addition, the growth was 97% in [19] and 112% in [20].
`Fc1ccc(Nc2nnc(-c3ccc(Cl)cc3)o2)cc1`: the growth in [1] is 95%; in assay [2] it was 93.8%; in [3], 103%; in assay [4], 89.5%; in assay [5] it was 105%; in assay [6], 95.5%. Also, the growth in assay [7] was 74%; in assay [8], 81.3%; in assay [9], 104%; in [10], 94.2%; in assay [11] it was 107%; in [12], 70.6%. Besides, the growth in assay [13] was 95.6%; in assay [14], 85.9%; in [15], 100%; in assay [16] it was 99.3%; in assay [17], 102%; in assay [18], 103%. The figures for the growth in assay [19] and in assay [20] were 88.9% and 95.4%, respectively.
For the molecule `CC(=O)n1c(/C(C#N)=C/c2ccc(N(C)C)cc2)cc2ccccc21`, the growth in assay [1] is 40.5%; in [2], 61.1%; in [3] it was 53.3%; in assay [4], 31.3%; in assay [5], 15%; in assay [6], 70.9%. Further, the growth in assay [7] is 23.1%; in assay [8], 48.8%; in assay [9], 41.3%; in [10] it was 16.5%; in [11], 35.8%; in assay [12], 15%. Moreover, the growth was 57% in [13]; 44.7% in assay [14]; 24.6% in assay [15]; 56.9% in [16]; 7.39% (active) in assay [17]; 17.1% in assay [18]. For the same molecule, the growth was 68.6% in assay [19] and 26.8% in [20].
Consider `CCCCC[C@H]1CC=C2C(=O)C(Cl)=C[C@@H]2CC=CCCCC(=O)O[C@@H](CCCCC)CC=C2C(=O)C(Cl)=C[C@@H]2CC=CCCCC(=O)O[C@@H](CCCCC)CC=C2C(=O)C(Cl)=C[C@@H]2CC=CCCCC(=O)O1`, for which the growth in [1] was 58.4% [8 µM]; in assay [2], 115% [8 µM]; in assay [3], 96.2% [8 µM]; in assay [4] it was 89.8% [8 µM]; in assay [5], 91% [8 µM]; in assay [6], 130% [8 µM]. The growth in [7] is 25.1% [8 µM]; in assay [8], 90.6% [8 µM]; in assay [9], 103% [8 µM]; in [10], 70.8% [8 µM]; in assay [11], 59.9% [8 µM]; in assay [12], 27.7% [8 µM]. The growth is 105% [8 µM] in [13]; 53.1% [8 µM] in assay [14]; 79.2% [8 µM] in assay [15]; 73.1% [8 µM] in [16]; 106% [8 µM] in assay [17]; 88% [8 µM] in assay [18]. Moreover, the growth is 76.3% [8 µM] in [19] and 48.2% [8 µM] in assay [20].
